Experimental data taken from PubChem BioAssay (NCI).
The panel holds about 83,000 compounds, 20% with a hit somewhere; the sample as a whole holds those more often.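 Results are percent growth after 48 hours of single-concentration exposure. 100 means growth as in untreated cells, lower positive values show inhibition; negative values down to -100 show cell death.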 A number with no mark means an inactive call. Active and inactive are the calls of the source. Rule for the calls: active = growth percent below 10; inactive = the rest.

system: HL-60(TB) leukemia; assay: NCI-60 one-dose screen, 48 h (100 = growth as untreated, 0 = no growth, -100 = all killed); conditions: 10 µM unless noted

| SMILES | growth |
| --- | --- |
| COc1cc(/C=C/c2cc(O)c3cc(C(C)=O)c(=O)oc3c2)cc2c1O[C@]1(C)CC[C@@H](O)C(C)(C)[C@H]1C2 | 4.64% (active) |
| CCCCCN(CCCCC)CCC[C@@H](C)[C@H]1CC[C@H]2[C@@H]3[C@H](OCCCN)C[C@@H]4C[C@H](OCCCN)CC[C@]4(C)[C@H]3C[C@H](OCCCN)[C@]12C | -16.8% (active) |
| CC(C)NCC(O)COc1ccc(CCOCC2CC2)cc1 (stereo not given) | 92.8% |
| Cc1ccc(-c2cc(-c3ccc(C)cc3)nc(NCCNc3ccnc4cc(Cl)ccc34)n2)cc1 | -44.6% (active) |
| Cc1ccc(N2C(=O)C=CC2=O)cc1 | 63.2% |
| Cc1cc(Cl)c2ccc(N(C)C)cc2n1 | 93.6% |
| COc1ccc(N=Nc2nccs2)c(O)c1 | -32.2% (active) |
| COc1ccc(/C=C/C(=O)c2ccc(-n3cc(CN4CCN(c5cc6c(cc5F)c(=O)c(C(=O)O)cn6C5CC5)CC4)nn3)cc2)cc1 | 85.9% |
| COc1cc(C2C=C(c3ccc(Cl)cc3)N=C3SC(C)=CN32)cc(OC)c1OC (stereo not given) | 93.6% |
| C#CCOc1cc(/C=N/Nc2nc(-c3ccc(OC)cc3)cs2)ccc1O | 97.6% |
| COc1cc(/C=C/c2cc(/C=C/c3ccc(O)c(OC)c3)n(-c3ccc(Cl)cc3)c(=O)n2)ccc1O | 92.6% |
| CCn1c(C)nc([N+](=O)[O-])c1Sc1nc(N)nc2nc[nH]c12 | 50.9% |
| Cc1csc2ccc(Cl)cc12 | 110% |
| CC1(C)N=C(N)N=C(N)N1c1cc(Cl)ccc1Cl | 53.7% |
| COc1ccc(-c2c3c(nc4n[nH]c(-c5ccc(Cl)cc5)c24)-c2ccccc2C(=O)C3=O)cc1 | 11.7% |
| CC(C)Cc1nc(Nc2ccccc2)[nH]c(=O)c1C#N | 57.7% |
| N#Cc1nn(-c2cc(=O)[nH]c3ccc(Br)cc23)c(N)c1C#N | -11.2% (active) |
| Cc1ccc(S(=O)(=O)Oc2ccc3sc4c(CO)ccc(NCCN(C)C)c4c(=O)c3c2)cc1 | -51.1% [100 µM] (active) |
| COc1cc(/C=C/c2nc(Nc3ccc(S(=O)(=O)Nc4cc(C)on4)cc3)c3ccccc3n2)ccc1O | 27.4% |
| N=C(N)c1ccc(-c2ccc(-c3cccs3)s2)s1 | -62% (active) |

| SMILES | growth |
| --- | --- |
| Cc1cc(N(CCNc2ccnc3cc(Cl)ccc23)Cc2cccs2)nc(Cl)n1 | -72.4% (active) |
| COC1=CC(c2ccc[nH]2)=N/C1=C\c1[nH]c(C)c(C)c1CCC(=O)OCc1ccccc1 | -39.1% (active) |
| CCOC(=O)c1c(C(=O)OCC)c2cc(-c3ccn4c(C(=O)c5ccccc5)c(C(=O)OCC)c(C(=O)OCC)c4c3)ccn2c1C(=O)c1ccccc1 | 86.3% |
| COc1ccc(C2=Nc3c(C)nn(-c4ccccc4)c3NC(c3ccc(Oc4ccnc5cc(Cl)ccc45)c(OC)c3)C2)cc1 (stereo not given) | 90.8% |
| Nc1nc2c(c(=O)[nH]1)C1(C(=O)Nc3ccccc31)c1c(nc(N)[nH]c1=O)N2 | 108% |
| N#CC(C#N)N=Nc1cc(Cl)ccc1Cl | 85.2% |
| COc1ccc2nc(-c3cc(-c4cc(OC)c(OC)c(OC)c4)n[nH]3)[nH]c2c1 | -38.7% (active) |
| CCCCCCCCCCCCCCCC[n+]1cccc(C#N)c1 | 30.4% |
| C[C@H](C(=O)Nc1ccc(S(N)(=O)=O)cc1)S(=O)(=O)c1ccccc1 | 101% |
| Clc1ccc2nn3c4ccccc4c(OCCN4CCOCC4)nc3c2c1 | 81.9% |
| COc1ccc(N2CCN(c3nc(-c4cc(OC)c(OC)c(OC)c4)nc4ccccc34)CC2)cc1 | 44.4% |
| C[C@@H]1CC[C@@H]2[C@@H]1[C@H](OC(=O)c1ccc3ccccc3c1)[C@]1(C3CCCCC3)C[C@@H](OC(=O)CO)[C@@]2(C)O1 | 30.6% |
| C=CCC(CCCC)(C(=O)OCC)C(=O)OCC | 80.6% |
| CC(C)CCc1nc2ccc(NCc3ccc(OCCN4CCC(C)CC4)cc3)cc2[nH]1 | 84.8% |
| Cc1cc2ccccc2c(O)c1C#N | 89.6% |
| Cc1cc(C(=O)Nc2cc(Oc3ccc4nc(NC(=O)C5CC5)cn4n3)ccc2C)n(C)n1 | 7.21% (active) |
| c1ccc(-c2oc3ccccc3c2-c2ccccc2)cc1 | 48.5% |
| C#CC[C@@H]1C[C@]2(C)[C@H]3CC[C@@H]4[C@H]5C(C(=C)C)CC[C@]5(C(=O)NCCCCCCCCN)CC[C@@]4(C)[C@]3(C)CC[C@H]2C(C)(C)[C@H]1OC(C)=O (stereo not given in full) | 22% |
| COc1cccc2c1O/C(=C\c1ccc([N+](=O)[O-])s1)C2=O | 39% |
| COc1ccc(-c2cc(-c3ccc(Nc4ccnc5cc(Cl)ccc45)cc3)nc(N3CCOCC3)n2)cc1 | 7.25% (active) |
